This is a sample that favours compounds with a hit; in the whole collection about 2.4% have one here.
ALOX12 inh: blocks human arachidonate 12S-lipoxygenase; hit rate 1.1% among 580,000; purified 12hLO, xylenol orange hydroperoxide absorbance; Potency, µM (top dose mostly 108 µM), for the others: at the top dose activity change, negative = inhibition, most hits filed as inhibitors; active means well fitted curve in the direction sought with a large enough effect; inconclusive means small, poorly fitted or top-dose-only effect, or another doubt; inactive means no such curve, though single readings can be large; an effect the other way counts as inactive or inconclusive; further: on the % scale 0 is the no-effect control and ±100 the full control effect
Target sequence (P18054 whole entry, looked up): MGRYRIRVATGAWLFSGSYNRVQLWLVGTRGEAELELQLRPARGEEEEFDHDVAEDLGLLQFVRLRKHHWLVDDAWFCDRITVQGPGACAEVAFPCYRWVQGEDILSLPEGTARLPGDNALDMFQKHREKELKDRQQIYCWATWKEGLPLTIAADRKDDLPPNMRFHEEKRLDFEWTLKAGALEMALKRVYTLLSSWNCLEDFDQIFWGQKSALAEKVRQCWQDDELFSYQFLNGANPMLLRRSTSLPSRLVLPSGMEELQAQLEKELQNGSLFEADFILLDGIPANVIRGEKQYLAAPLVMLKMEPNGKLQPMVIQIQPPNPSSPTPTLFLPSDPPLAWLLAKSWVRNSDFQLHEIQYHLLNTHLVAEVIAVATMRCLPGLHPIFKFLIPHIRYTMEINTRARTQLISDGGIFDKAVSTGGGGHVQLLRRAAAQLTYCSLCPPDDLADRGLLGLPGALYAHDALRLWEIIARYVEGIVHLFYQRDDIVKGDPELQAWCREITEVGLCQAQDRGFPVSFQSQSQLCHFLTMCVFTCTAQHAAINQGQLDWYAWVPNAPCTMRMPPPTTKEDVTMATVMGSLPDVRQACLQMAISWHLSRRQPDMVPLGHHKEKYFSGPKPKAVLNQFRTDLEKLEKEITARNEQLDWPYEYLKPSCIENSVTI
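Purified human 12hLO at 150 nM in 25 mM Hepes, 0.01% Triton X-100, pH 7.0, preincubated 15 min at room temperature with compound. Reaction started with 40 uM arachidonic acid, 30 min at room temperature. Hydroperoxide measured by Fe-xylenol orange, 573/405 nm absorbance ratio.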
Rango-impB inh: inhibitors of Rango-importin beta complex formation. Q14974. Potency, µM (doses to about 92.2 µM), without a hit: at the top dose inhibition of complex formation. Rango CFP/YFP FRET sensor + importin beta, 45 min. hit rate 0.031% among 340,000. AID 540263;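 further: 0% = DMSO wells and 100% = buffer wells lacking importin beta; nearly all actives have a fitted effect of over 15% in size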
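Inhibition scored from the CFP 486 nm/YFP 530 nm FRET ratio 45 min after adding 0.125 microM importin beta to 50 nM Rango biosensor preincubated 5 min with compound (room temperature, PBS with DTT, Tween-20, BSA). No-importin wells as positive control.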
ClpP mod: qHTS Assay for Activators of ClpP. ATP-dependent Clp protease proteolytic subunit (Bacillus subtilis (strain 168)), P80244. purified B. subtilis ClpP, FRET peptide cleavage, 20 min. Potency, µM (top dose mostly 57.5 µM), for the others: at the highest dose activity change, negative = active. hit rate 1.9% among 340,000. AID 651965, 2013; active means well fitted falling curve with a large enough effect; inconclusive means small, poorly fitted or top-dose-only effect; inactive means no such curve, though single readings can be large or run the other way; further: the source files actives as falling curves though it sought activators and does not explain the sign; nearly all actives have a fitted effect of over 65% in size
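FRET quenching reversal measured ClpP activation: 10 microg/mL B. subtilis ClpP at pH 8 with the FRET-FV decapeptide, read at 430 nm after 320 nm excitation. The 20-min minus 0-min signal was scaled between DMSO/no-enzyme wells and ADEP (5.8 microM final).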
TDP1 block: TDP1 (human) enzyme inhibition; Potency, µM (highest dose often 130 µM), without a hit: at the highest dose activity change, negative = inhibition, hits mostly inhibitors; hit rate 0.28% among 350,000; AID 485290; recombinant TDP1, AlphaScreen DNA substrate cleavage; active means well fitted curve in the direction sought with a large enough effect; inconclusive means small, poorly fitted or top-dose-only effect, or another doubt; inactive means no such curve, though single readings can be large; an effect the other way counts as inactive or inconclusive; further: on the % scale 0 is the no-effect control and ±100 the full control effect; nearly all actives have a fitted effect of over 40% in size
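Tdp1 1 nM final; 15 min RT w/ cpd; substrate 15 nM, 5 min; beads 10 ug/ml, 10 min; AlphaScreen read. Neg ctrl: no enzyme.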
TSG101-PTAP inh: blocks PTAP/TSG101 interaction to inhibit HIV-1 budding; 340,000 tested, under 10 active; Potency, µM (series often up to 115 µM), inactives show at the highest dose activity change, negative = inhibition, most hits filed as inhibitors; AID 493005; Fluorescence polarization, FITC-PTAP peptide / Tsg101 binding; Q99816; active means well fitted inhibition curve with a large enough effect in the main read-out, with a control signal flat, not every such curve was filed as active; inconclusive means small, poorly fitted or top-dose-only effect, or effect the other way, or a change in a side signal; inactive means no such curve, though single readings can be large or run the other way; further: % of control where 0% means no effect
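Fluorescence polarization binding of Tsg101 binding domain (10 uM final) to FITC-labeled PTAP peptide (50 nM final) in HEPES pH 7.5 buffer with NaCl, Tween 20, EDTA, TCEP. Compounds added before peptide; binding 20 min at RT.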
Rango release inh: inhibition of RanGTP-driven Rango-importin beta dissociation. O95149+P62826. Biochemical FRET Rango-importin beta, RanGTP-induced dissociation. Potency, µM (titrated, usually from 46.1 µM), for the others: top-dose activity change, negative = inhibition. hit rate 0.071% among 340,000; further: % of control where 0% means no effect; nearly all actives have a fitted effect of over 45% in size
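Rango/importin beta premix (0.1/0.25 uM final), PBS + 1 mM DTT + 0.02% Tween-20 + 0.1% BSA; cpd 5 min RT; FRET pre-read; + RanGTP-RCC1 (0.6 uM Ran, 2 mM GTP, 0.2 uM RCC1); 45 min RT; FRET post-read, ex 430, em 486/530 nm.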
Starred values were filed as active, the others as inactive; ? = inconclusive; · = no result shown; ! = not confirmed by another sample; [ ] = dose if it differs, or a comment. Unless noted, the call rests on the fitted dose curve. Potency means the concentration at half of the fitted maximal effect.

SMILES	ALOX12 inh	Rango-impB inh	ClpP mod	TDP1 block	TSG101-PTAP inh	Rango release inh
Cc1ccc(Cn2nc(C)c3cc(C(=O)N4CCN(C(=O)CN5CCOCC5)CC4)sc32)cc1	23.5%	·	·	·	·	·
OCCN(CCO)c1nc(N2CCCCC2)c2nc(N(CCO)CCO)nc(N3CCCCC3)c2n1	44.7µM*!	?	-14.0%	4.8%	?	?
c1ccc(Nc2ccc3c4c(cccc24)CC3)cc1	-47.7%	2.4%	11.2µM*	-1.6%[56.1 µM]	-5.2%	?
Cc1nn(Cc2ccc(Cl)cc2)c(C)c1NC(=O)CCCn1nc(C)c([N+](=O)[O-])c1C	0.9%	3.0%	-1.4%	-9.1%	-1.2%	19.2%
O=C(CCCN1C(=O)/C(=C/c2ccc3c(c2)OCO3)SC1=S)Nc1ccc(C(=O)O)cc1	14.1µM*	?	0.5%	4.4%	11.5%	?
CN(C(=O)c1ccnc(-c2nnc3ccc(N4CCOCC4)nn23)c1)c1ccccc1	31.6µM*	·	·	·	·	·
CC(=O)C1=C(C)N(CC2CC2)C(=O)N[C@H]1c1ccc(Br)cc1	3.7%	-3.0%	1.7%	9.3%	-5.0%	37.1%
COC(=O)CCS(=O)(=O)c1ccc(Cc2ccc(S(=O)(=O)CCC(=O)OC)cc2)cc1	-33.9%	·	·	·	·	·
O=C(Nc1ccc(-c2cscn2)cc1)C1CCCN(Cc2ccccc2)C1 (configuration not stated)	6.0%	-0.6%	-3.8%	3.8%	-1.7%	-3.8%
CC(C)(C)c1ccc(-c2nc3ccccc3s2)cc1	-28.7%	·	·	·	·	·
CO[C@@H]1COCC[C@H]1NC(=O)COc1cccc(-n2cnnn2)c1	18.5%	·	·	·	·	·
CNc1c(NS(=O)(=O)c2ccc(C(C)C)cc2)c(=O)oc2ccccc12	-40.0%	·	·	·	·	·
N#Cc1nc(COc2cccc(Cl)c2)oc1NCc1ccc2c(c1)OCO2	12.6µM*	·	·	·	·	·
NCC(=O)NC1CC2(CCN(C(=O)c3ccccc3)CC2)c2ccccc21 (configuration not stated)	42.1%	·	·	·	·	·
COc1cccc(-c2nc3ccccc3s2)c1	0.0%	-2.8%	28.2µM*	?	-0.8%	-10.2%
CC(CCc1ccccc1)NC(=O)COC(=O)c1cccc2ccccc12 (configuration not stated)	1.8%	-1.0%	25.1µM*	2.6%	-0.4%	18.4%
Cc1ccc(S(=O)(=O)CCC(=O)OCC(=O)N(Cc2ccccc2)C(C)C)cc1	-18.0%	0.2%	15.8µM*	·	0.4%	6.0%
Cc1cccc(OCC(=O)N2CCC3(CC2)NC(=O)N(c2ccc(F)cc2)N3)c1	4.47µM*	·	·	·	·	·
CCc1cc(C(=O)N[C@H](c2ccc(OC)nc2)C2CC(O)C2)ccn1 (some centres not stated)	0.9%	·	·	·	·	·
CCc1ccc(S(=O)(=O)N2CCCC(CNC(=O)c3ccccc3Cl)C2)cc1 (configuration not stated)	9.4%	·	·	·	·	·
COc1ccc(NC(=O)c2ccc3c(c2)N(S(C)(=O)=O)CC3)cc1Cl	1.3%	·	·	·	·	·
O=C(CSc1ccc(-c2ccc(-n3cccn3)cc2)nn1)Nc1ccccc1F	-3.7%	0.6%	15.8µM*	·	-0.1%	-12.5%
CCN(CC)c1ccc(/C=N/NC(=O)c2cccc(N3CCCC3=O)c2)cc1	-11.1%	?	·	7.6%	1.7%	10.3µM*
CN1C(=O)c2cccc3c(S(=O)(=O)N(C)C)ccc1c23	24.5%	?	·	·	-2.7%	?
O=C(/C=C/c1cccs1)Nc1scc(-c2ccccc2)c1C(=O)O	44.7µM*	-5.7%	·	31.6µM*	-1.0%	-2.0%
SMILES	ALOX12 inh	Rango-impB inh	ClpP mod	TDP1 block	TSG101-PTAP inh	Rango release inh
Cc1ccnc(NC(c2ccccc2F)c2ccc3cccnc3c2O)c1 (configuration not stated)	22.4µM*	·	-3.8%	8.5%	·	·
Cc1nc([C@@H]2CN(C(=O)CCc3nc4ccccc4s3)C[C@H]2C(N)=O)n[nH]1	0.4%	·	·	·	·	·
Cc1ccc(-c2cc(C#N)c(=O)n(Cc3c(Cl)cccc3Cl)c2)cc1	-3.2%	0.6%	7.08µM*	0.9%	-5.1%	5.5%
Cc1ccc(S(=O)(=O)N(CC(=O)Nc2ccc(Cl)c([N+](=O)[O-])c2)C2CCCCC2)cc1	3.2%	-4.4%	28.2µM*	1.2%	-1.0%	0.4%
N#Cc1cn(-c2ccccc2)nc1-c1cc2ccccc2oc1=O	0.0%	-3.3%	31.6µM*	-9.8%	-7.1%	-14.4%
CCOc1ccc(S(=O)(=O)N2Cc3ccccc3CC2C(=O)O)cc1 (configuration not stated)	9.5%	-3.4%	1.0%	-0.6%	-5.1%	-4.6%
Cc1ccc(S(=O)(=O)N(CC(=O)Nc2cccc([N+](=O)[O-])c2)C2CCCCC2)cc1	36.4%	0.1%	-1.3%	9.3%	-8.4%	1.0%
CCC1CCCCN1C(=O)/C=C/c1cnc2ccccc2n1 (configuration not stated)	-9.0%	·	·	·	·	·
COc1ccc(NC(=O)c2ccc(OC(F)F)cc2)cc1Cl	-4.0%	0.1%	25.1µM*	7.9%	-1.4%	27.2%
Cc1ccc(-c2cccc(NC(=O)C3C(C(=O)O)[C@@H]4C=C[C@H]3C4)c2)o1 (some centres not stated)	?	1.2%	-5.0%	7.7%	0.2%	2.0%
CCOC(=O)c1c(NC(=O)C2CCCO2)sc(C(N)=O)c1C (configuration not stated)	19.5%	-0.1%	28.2µM*	-2.8%	-4.8%	-7.9%
CCCc1[nH]c(=O)c(C#N)c2c1COC(C)(C)C2	-11.4%	-0.7%	25.1µM*	3.6%	-8.9%	-17.2%
CCN(CC(=O)Nc1c(F)cccc1F)C(=O)/C=C/c1ccc2ccccc2n1	31.6µM*	-2.3%	-0.6%	·	-1.9%	-10.8%
Cc1ccc(CSc2nc3cccnc3n2Cc2ccc(C(=O)NCc3cccs3)cc2)cc1	-9.7%	·	5.0%	3.7%	·	·
O=C1CN(C(=O)COC(=O)c2ccccc2NCc2ccco2)c2ccccc2N1	-6.7%	1.7%	25.1µM*	6.8%	-3.4%	-11.7%
O=C(c1cccc(C(F)(F)F)c1)N1CCCC(C(=O)N2CCCC2)C1 (configuration not stated)	-14.0%	·	·	·	·	·
Nc1nc(NCCO)nc(N2CCCCCC2)c1[N+](=O)[O-]	5.9%	-2.0%	0.1%	·	-3.1%	-2.0%
CN1CCCN(S(=O)(=O)c2ccc(Cl)cc2)c2ccccc21	-24.6%	·	·	·	·	·
Cc1ccc(S(=O)(=O)c2c(N)n(CCN3CCOCC3)c3nc4ccccc4nc23)cc1C	-8.4%	0.6%	28.2µM*	6.0%	-3.9%	9.6%
CCOc1ccccc1NC(=O)N1CCCC(c2nc(C(C)C)no2)CCNC(=O)CC1 (configuration not stated)	-8.0%	·	·	·	·	·
